Experimental data taken from PubChem BioAssay (NCI).
The panel holds about 83,000 compounds, 20% with a hit somewhere; the sample as a whole holds those more often.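 In brief: 96-well plates, 48 h treatment, single concentration, percent growth endpoint.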 Activity calls are given as the source filed them. How the source made its calls: active means growth percent below 10; inactive means the rest.

Experiments:
Assay in all cases: NCI-60 one-dose screen, 48 h (100 = growth as untreated, 0 = no growth, -100 = all killed)
Settings in all cases: 10 µM unless noted
DU-145 prostate = tested on: DU-145 prostate
K-562 leukemia = tested on: K-562 leukemia
MALME-3M melanoma = tested on: MALME-3M melanoma
MDA-MB-231 breast = tested on: MDA-MB-231 breast
RXF 393 renal = tested on: RXF 393 renal
SF-268 CNS = tested on: SF-268 CNS
SF-295 CNS = tested on: SF-295 CNS
SF-539 CNS = tested on: SF-539 CNS
UACC-257 melanoma = tested on: UACC-257 melanoma
M14 melanoma = tested on: M14 melanoma

Measured: growth

CCCCCCCCCCCCCCCCCCOc1ccccc1CC(=O)NCC[N+]1(C)CCOCC1
inactive: DU-145 prostate 65.5% | K-562 leukemia 15.7% | MALME-3M melanoma 58.9% | MDA-MB-231 breast 54.1% | SF-268 CNS 41.5% | SF-295 CNS 62.8% | SF-539 CNS 54.5% | UACC-257 melanoma 99.4% | M14 melanoma 69.6%
active: RXF 393 renal -39.4%

C#Cc1cccc(Nc2nc3ccc([N+](=O)[O-])cc3nc2Nc2cccc(C#C)c2)c1
active: DU-145 prostate -52.4% | K-562 leukemia -57.5% | MALME-3M melanoma -29.5% | MDA-MB-231 breast -57% | RXF 393 renal -56.4% | SF-268 CNS -51.4% | SF-295 CNS -69.4% | SF-539 CNS -77.4% | UACC-257 melanoma -70.1% | M14 melanoma -82%

CC(=O)Nc1c(Cl)cc(Cl)c2c1Cc1cc([N+](=O)[O-])ccc1-2
inactive: DU-145 prostate 104% | K-562 leukemia 90.2% | MALME-3M melanoma 107% | MDA-MB-231 breast 83.6% | RXF 393 renal 85.3% | SF-268 CNS 95.5% | SF-295 CNS 113% | SF-539 CNS 61.1% | UACC-257 melanoma 107% | M14 melanoma 100%

CCOC(=O)c1c(C)nn(CC(O)c2ccccc2)c1NC(=O)Nc1cccc(F)c1 (stereo not given)
inactive: DU-145 prostate 94.3% | K-562 leukemia 88.5% | MALME-3M melanoma 101% | MDA-MB-231 breast 93% | RXF 393 renal 85.2% | SF-268 CNS 83.7% | SF-295 CNS 78.9% | SF-539 CNS 98.8% | UACC-257 melanoma 91% | M14 melanoma 96.2%

CCOC(=O)NN1CC(O)=C(c2nc(-c3ccc(Br)cc3)cs2)C1=N
inactive: DU-145 prostate 105% | K-562 leukemia 78.4% | MALME-3M melanoma 112% | MDA-MB-231 breast 104% | RXF 393 renal 82.9% | SF-268 CNS 108% | SF-295 CNS 90.9% | SF-539 CNS 96.7% | UACC-257 melanoma 96.4% | M14 melanoma 156%

Cc1nc2sc(C(=O)Nc3cccc(Cl)c3)c(N)c2cc1C(O)c1ccccc1 (stereo not given)
active: K-562 leukemia 6.94% | SF-539 CNS -3.45%
inactive: DU-145 prostate 19.7% | MALME-3M melanoma 49.7% | MDA-MB-231 breast 22.3% | RXF 393 renal 27.7% | SF-268 CNS 42.3% | SF-295 CNS 28.8% | UACC-257 melanoma 35% | M14 melanoma 15%

COc1ccc2cc(Cn3cc[n+](Cc4ccc5ccccc5c4)c3)ccc2c1
active: RXF 393 renal 4.94% | UACC-257 melanoma -15.8%
inactive: DU-145 prostate 52.2% | K-562 leukemia 18.4% | MALME-3M melanoma 24.3% | MDA-MB-231 breast 29.8% | SF-268 CNS 22.6% | SF-295 CNS 67% | SF-539 CNS 48.5% | M14 melanoma 17.5%

Cc1ccc(-c2nc(C#N)c(S(=O)(=O)NCCO)o2)cc1
inactive: DU-145 prostate 90% | K-562 leukemia 29.8% | MALME-3M melanoma 75.5% | MDA-MB-231 breast 75.6% | RXF 393 renal 56.6% | SF-268 CNS 87.4% | SF-295 CNS 101% | SF-539 CNS 46.6% | UACC-257 melanoma 71.4% | M14 melanoma 32.5%

C#CCn1cnc2c(Nc3cccc(NC(=O)CCl)c3)ncnc21
inactive: DU-145 prostate 43.6% | K-562 leukemia 13.2% | MALME-3M melanoma 34.4% | MDA-MB-231 breast 18.4% | RXF 393 renal 54.6% | SF-268 CNS 35.3% | SF-295 CNS 59.7% | SF-539 CNS 45.4% | UACC-257 melanoma 28.4% | M14 melanoma 24.4%

O=C1/C(=C/c2ccccc2)CN(C(=O)c2cccnc2)C/C1=C\c1ccccc1
inactive: DU-145 prostate 14.5% | MALME-3M melanoma 23.9% | SF-268 CNS 17.4% | UACC-257 melanoma 23.9%
active: K-562 leukemia 2.62% | MDA-MB-231 breast 3.84% | RXF 393 renal -64.1% | SF-295 CNS -8.61% | SF-539 CNS -4.29% | M14 melanoma -41.5%

Clc1nccc2c(-c3csc(-c4c[nH]c5ccccc45)n3)c[nH]c12
inactive: DU-145 prostate 31.6% | K-562 leukemia 10.3% | MALME-3M melanoma 79.8% | MDA-MB-231 breast 24.8% | RXF 393 renal 12.4% | SF-268 CNS 73.4% | SF-295 CNS 26.7% | SF-539 CNS 41.9%
active: UACC-257 melanoma -29.2% | M14 melanoma -26.6%

COc1cc2c(c(OC)c1OC)C(=O)CC(c1cccc(NC(=O)c3ccccc3Br)c1)O2 (stereo not given)
inactive: DU-145 prostate 97.1% | K-562 leukemia 70.2% | MALME-3M melanoma 105% | MDA-MB-231 breast 98.6% | RXF 393 renal 99.4% | SF-268 CNS 90.5% | SF-295 CNS 92.5% | SF-539 CNS 96.5% | UACC-257 melanoma 90.1% | M14 melanoma 97.8%

CN(C)c1ccc(/C=C/C(=O)c2ccc(Nc3nc(Nc4ccc(F)cc4)nc(Nc4ccc(Cl)cc4)n3)cc2)cc1
inactive: DU-145 prostate 84.4% | K-562 leukemia 23.7% | MALME-3M melanoma 64.3% | MDA-MB-231 breast 80.1% | RXF 393 renal 22.4% | SF-268 CNS 84.1% | SF-295 CNS 44.8% | SF-539 CNS 82.2% | UACC-257 melanoma 82.2% | M14 melanoma 54%

CC1(C)O[C@H]2OC3CCC(=O)CC3(O)[C@H]2O1 (stereo not given in full)
inactive: DU-145 prostate 107% | K-562 leukemia 94.8% | MALME-3M melanoma 104% | MDA-MB-231 breast 113% | RXF 393 renal 104% | SF-268 CNS 99.3% | SF-295 CNS 110% | SF-539 CNS 105% | UACC-257 melanoma 96.5% | M14 melanoma 99.9%

CN1CCN(CCCOC(=O)c2c3c(n4ccccc24)C(=O)c2ncccc2C3=O)CC1
inactive: MDA-MB-231 breast 20%
active: DU-145 prostate -66.5% | K-562 leukemia -30.4% | MALME-3M melanoma -59.7% | RXF 393 renal -2.1% | SF-268 CNS 5.69% | SF-295 CNS -5.73% | SF-539 CNS -13.1% | UACC-257 melanoma -34.2% | M14 melanoma -86.1%

COc1ccc(C2C3=C(COC3=O)N(CCO)c3cc4c(cc32)OCCO4)cc1OC (stereo not given)
active: RXF 393 renal 5.27% | SF-295 CNS 3.18% | SF-539 CNS -2.02%
inactive: DU-145 prostate 14.6% | K-562 leukemia 27.6% | MALME-3M melanoma 41.7% | MDA-MB-231 breast 56.8% | SF-268 CNS 51.7% | UACC-257 melanoma 44.1% | M14 melanoma 13.6%

COc1cc(-c2cc(-c3ccc(Nc4ncnc5cc(Cl)ccc45)cc3)nc(N3CCN(C)CC3)n2)cc(OC)c1OC
inactive: DU-145 prostate 98.9% | K-562 leukemia 56% | MALME-3M melanoma 71% | MDA-MB-231 breast 51.7% | SF-268 CNS 76.9% | SF-295 CNS 111% | SF-539 CNS 32.9% | UACC-257 melanoma 117% | M14 melanoma 80.8%
active: RXF 393 renal -1.57%

COc1ccc2c(c1)c(-c1nonc1-c1cn(C)c3ccc(OC)cc13)cn2C
inactive: DU-145 prostate 70.9% | K-562 leukemia 13% | MALME-3M melanoma 41.7% | MDA-MB-231 breast 49.5% | RXF 393 renal 70.9% | SF-268 CNS 54.2% | SF-295 CNS 30.4% | SF-539 CNS 33.9% | UACC-257 melanoma 62.4% | M14 melanoma 16.6%

COC(=O)/C(CCC=C(C)C)=C1\[C@@H](OC(C)=O)C[C@@]2(C)[C@H]1CC(=O)[C@H]1[C@@]3(C)CCC(N4CCCC4)[C@@H](C)[C@@H]3CC[C@@]12C (stereo not given in full)
inactive: DU-145 prostate 101% | K-562 leukemia 12.5% | MALME-3M melanoma 100% | MDA-MB-231 breast 130% | RXF 393 renal 98.3% | SF-268 CNS 97.6% | SF-295 CNS 98.3% | SF-539 CNS 102% | UACC-257 melanoma 110% | M14 melanoma 93.1%

CCOC(=O)c1c2c(n3c1NCC3)-c1ccccc1C2=O
inactive: DU-145 prostate 100% | K-562 leukemia 87.3% | MALME-3M melanoma 89.9% | MDA-MB-231 breast 107% | RXF 393 renal 102% | SF-268 CNS 99.6% | SF-295 CNS 96% | SF-539 CNS 93.7% | UACC-257 melanoma 95.7% | M14 melanoma 104%

N/C(=N\c1nc2ccccc2s1)NC(=NC1CCCCC1)NC1CCCCC1
active: K-562 leukemia 3.16% | MALME-3M melanoma -70% | RXF 393 renal -46.9% | SF-295 CNS -34.9% | SF-539 CNS -44.7% | UACC-257 melanoma -52.6% | M14 melanoma -55.8%
inactive: DU-145 prostate 14.3% | MDA-MB-231 breast 21.1% | SF-268 CNS 60%

N#Cc1nc(-c2ccc(F)cc2)oc1S(=O)(=O)N1CCN(c2ccc(F)cc2)CC1
inactive: DU-145 prostate 102% | K-562 leukemia 17.6% | MALME-3M melanoma 104% | MDA-MB-231 breast 92% | RXF 393 renal 95.3% | SF-268 CNS 106% | SF-295 CNS 106% | SF-539 CNS 101% | UACC-257 melanoma 97.9% | M14 melanoma 88.2%

COc1ccc(-c2ccc(-c3ccc(C(=N)N)cn3)s2)cc1
active: K-562 leukemia 0.33%
inactive: DU-145 prostate 64.2% | MALME-3M melanoma 102% | MDA-MB-231 breast 87.7% | RXF 393 renal 97.8% | SF-268 CNS 99% | SF-295 CNS 104% | SF-539 CNS 94.3% | UACC-257 melanoma 102% | M14 melanoma 101%

C=CCn1c(SCC(=O)Nc2ccc(C(=O)/C=C/c3ccc(OC)cc3)cc2)nnc1-c1ccccc1
inactive: DU-145 prostate 93.8% | K-562 leukemia 91.5% | MALME-3M melanoma 88.2% | MDA-MB-231 breast 76.2% | RXF 393 renal 115% | SF-268 CNS 80.9% | SF-295 CNS 90.4% | SF-539 CNS 98.2% | UACC-257 melanoma 104% | M14 melanoma 81.5%

CCOC(=O)C1=C(C)N=C2SC=C(c3ccccc3)N2[C@H]1c1cn[nH]c1-c1ccc(Cl)cc1
inactive: DU-145 prostate 64.6% | K-562 leukemia 40.5% | MDA-MB-231 breast 41.9% | RXF 393 renal 61.2% | SF-268 CNS 44.8% | SF-295 CNS 41% | SF-539 CNS 44.4% | UACC-257 melanoma 52.6% | M14 melanoma 47.7%
active: MALME-3M melanoma -27.9%

Cc1cc2nc3c4ccccc4n(CCN(C)C)c3nc2cc1C
inactive: SF-268 CNS 31.2% | SF-295 CNS 27.6% | SF-539 CNS 12.2% | M14 melanoma 13.2%
active: DU-145 prostate 1.97% | K-562 leukemia 8.35% | MALME-3M melanoma -10.5% | MDA-MB-231 breast 3.96% | RXF 393 renal 8.24% | UACC-257 melanoma 2.35%

COc1ccc(C2=Nc3c(N)ncnc3NC(c3cccc(Nc4ccnc5cc(C(F)(F)F)ccc45)c3)C2)cc1 (stereo not given)
inactive: DU-145 prostate 80.2% | K-562 leukemia 15.5% | MALME-3M melanoma 72.3% | MDA-MB-231 breast 46.3% | RXF 393 renal 41% | SF-268 CNS 56.9% | SF-295 CNS 61.9% | SF-539 CNS 70% | UACC-257 melanoma 74.9% | M14 melanoma 66%
